Results on 11 compounds are retold here after PubChem BioAssay.

Each structure is given as a SMILES string.

This experiment is described as follows: binders of probe aHhip on microarray, primary screen, stem cell growth factor project, biochemical, small-molecule microarray, fluorescence 635/667 (AID 1087).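 Note: score merges spot fluorescence at 667nm with spot signal to noise ratio.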 The conditions noted are these: higher = more signal.
Turning to `C#CCCCON=C1[C@H]2CCn3c(=O)n(C)c(=O)n3[C@H]2[C@H](O)[C@@H]2O[C@H]12`, the composite z-score amounted to 0.535.

With `CCCCC#C[C@@H]1C=C[C@H](OC(C)=O)[C@@H](COC(C)=O)O1`, the composite z-score is -0.134. In the case of `CO[C@@H]1COC(=O)[C@@H](C)COC(=O)[C@@H](C)NC(=O)CC=C[C@@H]1C` it was -0.342. `Cc1ccc(S(=O)(=O)OC[C@H]2CN3[C@H](c4ccc(Br)cc4)[C@@H](C)CC[C@H]3C(=O)O2)cc1`: the composite z-score was -0.191. As to `COc1ccc(COC(=O)NN=C2C[C@@H](O)[C@@H](O)[C@@H]3[C@@H]4C(=O)N(c5cccc(Oc6ccccc6)c5)C(=O)[C@@H]4CC[C@@H]23)cc1`, the composite z-score was determined as 0.262. With `O=C1C2=CC[C@H]3C(=O)N(c4cccc(Oc5ccccc5)c4)C(=O)[C@H]3[C@H]2[C@H](O)[C@@H]2O[C@H]12`, the composite z-score is -0.184. Take `CC(CCN1CCCCc2nc(C)c(C)cc21)=NO[C@H](C)c1cn([C@H](CO)Cc2ccccc2)nn1`: the composite z-score is -0.0237. The value for `CO[C@@H]1COC(=O)[C@H](CCSC)NC(=O)CC=C[C@@H](C)COC(=O)CCC[C@H]1C` was -0.161. With `CC(CCN1CCCc2nc(C)c(C)cc21)=NO[C@@H](C)c1cc(-c2c(C)cc(C)cc2C)no1`, the composite z-score was -0.166.

`CO[C@@H]1COC(=O)[C@@H](C)NC(=O)CC=C[C@@H](C)[C@H](NS(=O)(=O)c2ccc(C)cc2)COC(=O)[C@H](C)NC(=O)CC=C[C@H]1C` gave a composite z-score of 0.168. With `CCN1C(=O)[C@H]2[C@H]3[C@H](O)[C@H](O)CC(=NOC[C@H]4O[C@H](c5ccccc5)C=C[C@@H]4Oc4ccc(OC)cc4)[C@@H]3CC[C@H]2C1=O`, the composite z-score turned out to be 0.351.
